Assay results reported in PubChem BioAssay (NCI).
Where “and” joins values, the source holds several entries; their conditions need not be identical. Equal entries are not always repeated. About 83,000 compounds went through this panel and 20% of them were active in at least one assay; those are over-represented in the sample as a whole.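 For each line, cells grew in 96-well plates with the test compound present at a single concentration for 48 hours.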 Calls of active or inactive are those of the source. How the source made its calls: active means growth percent below 10; inactive means the rest.

The compounds below were run on HL-60(TB) leukemia (assay: NCI-60 one-dose screen, 48 h (100 = growth as untreated, 0 = no growth, -100 = all killed)). Settings: 10 µM unless noted.

| Compound | growth |
| --- | --- |
| Cc1ccc2nc(C[n+]3ccc4ccccc4c3)ccc2c1 | 26.1% (inactive) |
| Cc1cc(Cl)nc(N(CCCNc2ccnc3cc(Cl)ccc23)Cc2cccs2)n1 | -41.4% (active) |
| CC(=O)c1c(C)c2cnc(Nc3ccc(N4CCNCC4)cn3)nc2n(C2CCCC2)c1=O | 21.8% (inactive) |
| COC(=O)c1ccc2[nH]c(O)c(C(=Nc3ccc(N(C)C(=O)CN4CCN(C)CC4)cc3)c3ccc(C)cc3)c2c1 | -55.7% (active) |
| Nc1ccccc1SC1CC(=O)N(c2cccc3ccccc23)C1=O (stereo not given) | 97% (inactive) |
| C=C1c2c(C)nn(-c3ccc(OC)cc3)c2N(C)C23C[C@@H]1C1(C)c4c(C)nn(-c5ccc(OC)cc5)c4N(C)C(C)(C[C@H]12)C3 (stereo not given in full) | -2.21% (active) |
| CC1(C)CCCN1CCCN1c2ccccc2Sc2ccc(Cl)cc21 | 46% (inactive) |
| Oc1ccc(/C=N/N=C2c3ccccc3-c3ccccc32)c(O)c1 | 71.7% (inactive) |
| O=C(N/N=C/c1ccccc1)C(Oc1ccccc1)c1ccccc1 (stereo not given) | 109% (inactive) |
| Oc1c(Cl)cc(Cl)c2cccnc12 | 56.4% (inactive) and 5.89% (active) |
| O=C1c2ccccc2C(=O)c2c1ccc1[nH]c(CCl)nc21 | -37.4% (active) |
| COc1ccc(NC(=O)c2ccoc2COc2ccccc2)cc1 | 96.9% (inactive) |
| Brc1ccc(-n2cc(-c3nn[nH]n3)c(-c3cccs3)n2)cc1 | 104% (inactive) |
| COc1ccc(-c2conc2-n2nc(-c3ccccc3)nc2-c2ccccc2)cc1 | 99.3% (inactive) |
| COc1ccc2[nH]cc(-c3nc(-c4cn(C)c5c(Cl)nccc45)cs3)c2c1 | 30.5% (inactive) |
| CN1CCN(Cc2ccc(NC(=O)c3nc4ccc5[nH]ncc5c4c4c3CCC4)cc2C(F)(F)F)CC1 | -59.1% (active) |
| O=Nc1c(O)c(Cl)cc2ccccc12 | 42.7% (inactive) |
| COc1ccc(Nc2ncccc2C(=O)NCc2cn(Cc3cccc(Oc4ccccc4)c3)nn2)c(OC)c1 | 18.9% (inactive) |
| CCc1onc(-c2ccc(OC)cc2)c1-c1ccccc1OCCN(CC)CC | 82.6% (inactive) |
| COC(=O)c1cc(-c2ccc(C)cc2)n(C(=O)CSc2nc3sc(C(N)=O)c(C)c3c(=O)n2Cc2ccccc2)n1 | 106% (inactive) |

| Compound | growth |
| --- | --- |
| O=C(/C=C/c1cccs1)c1ccc(Cl)nc1 | 100% (inactive) |
| CCSc1nc(Cl)c(C#N)c(-c2ccc(F)cc2)n1 | 81.3% (inactive) |
| CNC(C)=O | 107% (inactive) |
| COc1ccc(-c2nnc(COc3ccc(NC(=O)Nc4ccc(Cl)c(C(F)(F)F)c4)cc3F)o2)cc1 | -18.5% (active) |
| COc1ccc(-c2ccc3cnc4sc(-c5ccc(OC)cc5)nc4c3n2)cc1 | 95.3% (inactive) |
| CC(C)Cn1cnc2c3ccccc3nc(NCn3nc(-c4cc(Cl)cc(Cl)c4Cl)oc3=S)c21 | 43.8% (inactive) |
| COc1cccc(Cn2c(-c3nonc3NC(C)=O)nc3ccccc32)c1 | -2.59% (active) |
| COc1ccc(-c2nc3sc(-c4ccc(OC)cc4)c(-c4ccc(OC)cc4)n3c2/C=C/c2ccc(C(C)C)cc2)cc1 | 97% (inactive) |
| COc1ccc2occ(C3=C(c4c[nH]c5ccccc45)C(=O)N(O)C3=O)c2c1 | 97.3% (inactive) |
| COc1cc(CNC(=O)/C=C/C=C/c2ccc3c(c2)OCO3)ccc1OCc1cn(-c2ccc(C)c(C)c2)nn1 | 84.4% (inactive) |
| CC(=O)Nc1cc(S(=O)(=O)O)cc2cc(S(=O)(=O)O)c(N=Nc3ccccc3)c(O)c12 | 109% (inactive) and 94.3% (inactive) |
| Cc1sc2nc(N3CCCCC3)[nH]c(=O)c2c1C | 102% (inactive) |
| CCC(=C(c1ccc(OCCN2CCCC2)cc1)c1ccc(OCCN2CCCC2)cc1)c1ccc(Cl)cc1 | -52.5% (active) |
| COc1ccc(C2=CC(c3cc(OC)c(OC)c(OC)c3)NC(=O)N2)cc1OC (stereo not given) | 2.95% (active) |
| COc1ccc(-c2nc3c(c(-c4ccccc4)nn3-c3ccccc3)c(-c3ccc(N4CCN(C)CC4)cc3)c2C#N)cc1 | 80.4% (inactive) |
| Cc1ccc2sc3c(NCCCNCCO)nc4ccccc4c3c(=O)c2c1 | -0.607% (active) |
| C/C=C\COc1cc(C)c(Cl)cc1Cl | 105% (inactive) |
| CCOC(=O)C1=C(N)Oc2c(sc3c(F)cccc23)C1c1ccc(O)cc1 (stereo not given) | 18.4% (inactive) |
| C#Cc1cccc(Nc2ncnc3ccc(-c4cnc(N)nc4)cc23)c1 | 34.2% (inactive) |
| COc1ccc(/C(C)=C(/c2ccc(OCCCN(C)C)cc2)c2ccc(OC(=O)Cc3ccccc3)cc2)cc1 | 72% (inactive) |
